Measles CPE: compounds protecting cells from measles virus cytopathic effect, primary screen, measles RdRp inhibitor project, single point, MLSMR library, absorbance. Measles virus-infected cells, CPE protection. protection (pct of control), % at 4 µM. 140,000 compounds, 1.5% hits; in the data active = protection mostly above about 24%, no sharp cut-off; inactive = mostly below about 26%
ROMK mod: ROMK potassium channel modulators, primary screen, cell-based, thallium flux, MLSMR library. Tet-inducible ROMK, thallium flux fluorescence; actives lie on both sides. B-score at 10 µM. AID 1918, 2009. 130,000 compounds, 2% hits;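 active = signal ratio slope over the read window, or its plate-corrected B-score, at least 3 SD from the plate mean, either direction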;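 note: B-score of the F/F0 ratio slope over 7 to 12 s after thallium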
Target sequence (P48048 whole entry, looked up): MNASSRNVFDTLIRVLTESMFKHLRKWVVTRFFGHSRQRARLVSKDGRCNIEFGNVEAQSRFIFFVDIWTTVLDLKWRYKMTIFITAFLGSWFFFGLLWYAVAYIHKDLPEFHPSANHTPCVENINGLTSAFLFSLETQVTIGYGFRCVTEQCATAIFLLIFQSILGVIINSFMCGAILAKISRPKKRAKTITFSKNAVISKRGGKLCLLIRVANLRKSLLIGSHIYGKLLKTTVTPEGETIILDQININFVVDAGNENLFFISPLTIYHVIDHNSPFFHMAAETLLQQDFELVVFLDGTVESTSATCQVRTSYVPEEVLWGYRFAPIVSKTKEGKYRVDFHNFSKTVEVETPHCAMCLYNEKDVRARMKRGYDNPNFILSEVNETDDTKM
sdo1 growth: growth rescue of sdo1-depleted yeast, primary screen, S. cerevisiae, bone marrow failure model; 140,000 compounds, 0.21% hits; z-score at 10 µM; S. cerevisiae sdo1-depleted JHY4D growth rescue, OD600 30 h; stronger effect = higher value; pdr5 snq2 efflux-pump mutant strain; AID 817, 2007;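 active = z-score above 3 at both the 24 hr and the 30 hr optical density reads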;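 note: z-score against mean and SD of all compound wells on the same plate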
Insulin prom inh: inhibitors of insulin promoter-driven GFP, primary screen, imaging, TRM-6 cells (human fetal islet line), eGFP reporter, cell count | AID 1273, 2008 | 130,000 compounds, 0.9% hits | reporter expression induced with tamoxifen | inhibition, % at 2 µM;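 active = inhibition above the mean plus 3 SD, with well images judged a real hit on visual review, cut at about 60% in these data, passing the limit was not always enough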
Active calls of the source: *; ? = inconclusive; nt = no result shown. Sampled rows, rich in hits. Any-hit rate of the full collection: about 3%.

SMILES	Measles CPE	ROMK mod	sdo1 growth	Insulin prom inh
CN(CC(=O)NCc1ccncc1)S(=O)(=O)c1ccc(Cl)cc1	nt	-0.243	nt	nt
CC(=O)C1=C(O)CCC1=NCCc1ccccc1	28.8*	nt	-0.22	14.3
N#CC1=C(N)OC2=C(C(=O)CC(c3ccccc3)C2)C1c1cccnc1 (configuration not stated)	9.1	0.0787	0.48	-21.4
COc1ccc(-n2c(C)cc(SC)c(C(C)=O)c2=S)cc1	97.5*	0.927	0.38	-53.6
COCCCNC(=O)CN(c1ccc(OC)cc1)S(=O)(=O)c1ccc(NC(C)=O)cc1	53.4*	-0.145	0.61	nt
COc1ccc(N2C(=S)NC3CS(=O)(=O)CC32)cc1 (configuration not stated)	nt	-0.739	nt	nt
CC(c1ccccc1)N1CCc2[nH]c(=S)[nH]c(=O)c2C1 (configuration not stated)	nt	-0.00309	nt	90.9*
COc1cccc(N=c2oc3ccc(OC)cc3cc2-c2nc3ccccc3[nH]2)c1	46.9*	-0.0314	2.19	50.0
CCN(CC)C(=O)C1=C(C)NC(=S)NC1c1ccc(C)s1 (configuration not stated)	nt	0.308	nt	15.0
Cc1cc(C)c(-c2cc(C)nc3ncnn23)c(C)c1	nt	1.13	nt	nt
CC(=O)Nc1ccc(/C=N/NC(=O)c2cccc(S(=O)(=O)N3CCOCC3)c2)cc1	2.3	0.649	1.58	nt
Cc1cccc(NC(=O)NNC(=O)c2sccc2-n2cccc2)c1	nt	0.888	nt	nt
COc1cc(CN2CCN(C(=O)CC(C)C)CC2)cc(OC)c1O	30.9	nt	0.59	26.3
COc1cc(CNc2ccc(C(=O)O)cc2)cc(Br)c1OCC(=O)NC(C)(C)C	35.5*	0.628	1.04	nt
COc1ccc(-c2cn3cccnc3n2)cc1F	29.4*	nt	-0.03	57.1
Cc1ccc(NC(=O)C(C)N2C(=O)c3ccccc3C2=O)nc1 (configuration not stated)	nt	0.356	nt	nt
O=C(NC(=S)Nc1ccc(C(F)(F)F)cc1)c1csnn1	nt	7.43*	nt	nt
CCOC(=O)c1c(NC(=O)Cn2nc(C(=O)O)c3ccccc3c2=O)sc(CC)c1C	nt	0.146	nt	nt
Cc1cc2c(nc1C)CCCN2C[C@@H](C)O/N=C1/[C@H]2CCn3c(=O)n(-c4ccccc4)c(=O)n3[C@H]2[C@H](O)[C@@H]2O[C@H]12	4.8	0.132	0.61	18.2
COc1ccc(-n2c(SCC(=O)Nc3ncc(Cl)cc3Cl)nc3ccccc32)cc1	nt	-0.483	nt	nt
Cc1nc2c([nH]c3ccc(Br)cc32)s1	7.2	0.586	-1.67	95.0*
CCOC(=O)N1CCN(CC(=O)Nc2ccc([N+](=O)[O-])cc2C(=O)Nc2ccccc2F)CC1	4.8	nt	-0.21	29.6
CCOC(=O)c1c(C)n(C)c2ccc(OC(=O)c3ccoc3)cc12	39.4*	1.61	0.63	12.5
Cc1ncc(CO)c2cc(C(N)=O)c(=Nc3ccccc3)oc12	48.1*	0.659	0.1	nt
CC1C/C(=C/c2ccccn2)C(=O)/C(=C/c2ccccn2)C1 (configuration not stated)	nt	-4.69*	nt	?
SMILES	Measles CPE	ROMK mod	sdo1 growth	Insulin prom inh
Cc1nc2sc(C(=O)c3ccccc3)c(N)c2c(C)c1C	nt	0.794	nt	nt
CCOC(=O)C1=C(c2ccccc2)NC(SC)=C(C#N)C1c1cccnc1 (configuration not stated)	3.9	-0.118	0.13	-60.0
CCOC(=O)c1[nH]c2cc(OC)c(OC)cc2c1NC(=O)CN1CCN(c2ccc(OC)cc2)C(C)C1 (configuration not stated)	15.2	nt	-1.13	66.7*
CCCCOc1ccc(C(=O)N2CCCC2C(=O)O)cc1 (configuration not stated)	48.5*	0.232	0.07	32.0
CCOC(=O)N1CCN(Cc2cc(Cl)c3cccnc3c2O)CC1	nt	-0.468	nt	nt
CC(C)CCn1c(Sc2nc3ccccc3o2)nc2c1c(=O)[nH]c(=O)n2C	6.2	-0.62	-0.17	53.3
COc1cccc(NC(=O)C(NCC(C)(C)CN(C)C)c2ccccc2)c1 (configuration not stated)	45.7*	0.408	-0.06	6.7
FC(F)(F)c1ccc(Oc2ccc(Cl)cc2Br)nc1	nt	0.198	nt	-23.8
COc1ccc(NC(=O)CN2CCC(C(N)=O)CC2)cc1	15.6	0.36	0.74	50.0
CC1Cc2ccccc2N1C(=S)NC(=O)C1(C)CC1(Cl)Cl (configuration not stated)	nt	13.4*	nt	9.1
CCOC(=O)c1nnn(-c2nonc2N)c1-c1ccc(F)cc1	nt	-0.0836	nt	0.0
O=c1[nH]c2ccc(Br)cc2c(-c2ccccc2)c1N1CCOCC1	55.5*	nt	-1.22	nt
